Reference: paper PMC5540273 (PLoS ONE, 2017)
pKd: −log10 of the molar value.

The molecules below were run on T1, PIP5K2C.
T1 construct: gene PIP4K2C
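Also: kd values determined as follow-up on hits from a single-replicate KINOMEscan panel screen.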

SMILES | pKd
COc1cc(Nc2nccc(N3CCC(NC(=O)C4COc5ccccc5O4)C3)n2)cc(OC)c1OC (centres unmarked) [GSK1379761] | 6.17
CCS(=O)c1ccc(-c2coc3ccc(-c4nnc(C)o4)cc23)cc1 (centres unmarked) | 7.07
COc1cc2ncn(-c3cc(OCc4ccncc4Br)c(C(N)=O)s3)c2cc1OC [GW854278] | 6.48

These molecules were tested on PLK1.

SMILES | pKd
COc1cc2ncn(-c3cc(OCc4ccc(S(C)(=O)=O)cc4)c(C(N)=O)s3)c2cc1OC [GW869979] | 7.85
COc1cc2ncn(-c3cc(OCc4ccncc4)c(C(N)=O)s3)c2cc1OC [GSK336313] | 6.96
Cc1ccccc1COc1cc(-n2cnc3cc(Cl)ccc32)sc1C(N)=O [GW813349] | 7.72
COc1cc2ncn(-c3cc(OCc4ccncc4Br)c(C(N)=O)s3)c2cc1OC [GW854278] | 8.96

The molecules below were run on PLK2.

SMILES | pKd
COc1cc2ncn(-c3cc(OCc4ccc(S(C)(=O)=O)cc4)c(C(N)=O)s3)c2cc1OC [GW869979] | 8.23
COc1cc2ncn(-c3cc(OCc4ccncc4)c(C(N)=O)s3)c2cc1OC [GSK336313] | 7.39
COc1cc2ncn(-c3cc(OCCCc4ccccc4)c(C(N)=O)s3)c2cc1OC [GSK205189] | 7.47
Cc1ccccc1COc1cc(-n2cnc3cc(Cl)ccc32)sc1C(N)=O [GW813349] | 7.17
COc1cc2ncn(-c3cc(OCc4ccncc4Br)c(C(N)=O)s3)c2cc1OC [GW854278] | 8.85

What follows are molecules tested on PLK3.

SMILES | pKd
COc1cc2ncn(-c3cc(OCc4ccc(S(C)(=O)=O)cc4)c(C(N)=O)s3)c2cc1OC [GW869979] | 7.00
COc1cc2ncn(-c3cc(OCCCc4ccccc4)c(C(N)=O)s3)c2cc1OC [GSK205189] | 6.92
Cc1ccccc1COc1cc(-n2cnc3cc(Cl)ccc32)sc1C(N)=O [GW813349] | 7.00
COc1cc2ncn(-c3cc(OCc4ccncc4Br)c(C(N)=O)s3)c2cc1OC [GW854278] | 8.03

These molecules were tested on RIPK2.

SMILES | pKd
Nc1ncnc2c1ncn2-c1cccc(F)c1 [SKF-97560] | < 5.00
COc1cc2nccc(Nc3cccc(Oc4ccccc4)c3)c2cc1OC.Cl [GW284543] | 6.36
Nc1nc(-c2ccccc2F)c(-c2ccnc3ccccc23)s1 [GW560459] | < 5.00
COc1ccc(Nc2nccc(N3CCC(NS(=O)(=O)c4ccc(NC(C)=O)cc4)C3)n2)cc1 (centres unmarked) [GSK1379729] | < 5.00
